Source: PubChem BioAssay (NCATS)
Records with an inconclusive call do not appear. The source made the active and inactive calls. Unless noted, calls come from the whole dose curve; as a rule, active = well fitted curve in the direction sought with a large enough effect; inconclusive = small, poorly fitted or top-dose-only effect, or another doubt; inactive = no such curve, though single readings can be large; an effect the other way counts as inactive or inconclusive.

Columns and labels:
[1] = biological target: Aldehyde dehydrogenase, mitochondrial (Homo sapiens) (UniProt P05091); assay: qHTS for Inhibitors of the Aldehyde Dehydrogenase Family (ALDH2) Confirmatory screens (AID 2061303; active = well fitted inhibition curve with a large enough effect; title and protocol of this record describe different tests; note: nearly all actives have a fitted effect of over 45% in size; note: potency is the fitted concentration of half-maximal effect; for activity change, negative = inhibition: % is set by controls: 0 for no effect and ±100 for the full control effect)
[2] = qHTS for Inhibitors of the Aldehyde Dehydrogenase Family (ALDH1A2, ALDH1A3, ALDH2, ALDH3A1) (AID 2061307); note: nearly all actives have a fitted effect of over 50% in size; for Potency: test system not described further here; potency is the fitted concentration of half-maximal effect; for activity change, negative = inhibition: % is set by controls: 0 for no effect and ±100 for the full control effect
[3] = biological target: Aldehyde dehydrogenase, mitochondrial (Homo sapiens) (UniProt P05091); assay: qHTS for Inhibitors of the Aldehyde Dehydrogenase Family (ALDH2) Primary screen (AID 2061308);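 note: plate controls were vehicle for no effect and reference inhibitor for full effect; nearly all actives have a fitted effect of over 55% in size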
[4] = biological target: Retinaldehyde dehydrogenase 3 (Homo sapiens) (UniProt P47895); assay: qHTS for Inhibitors of the Aldehyde Dehydrogenase Family (ALDH1A3) Confirmatory screens (AID 2061311); note: nearly all actives have a fitted effect of over 60% in size; note: potency is the fitted concentration of half-maximal effect; for activity change, negative = inhibition: % is set by controls: 0 for no effect and ±100 for the full control effect
[5] = biological target: Retinal dehydrogenase 2 (Homo sapiens) (UniProt O94788); assay: qHTS for Inhibitors of the Aldehyde Dehydrogenase Family (ALDH1A2) Confirmation screens (AID 2061314); note: nearly all actives have a fitted effect of over 65% in size; note: potency is the fitted concentration of half-maximal effect
[6] = biological target: Retinaldehyde dehydrogenase 3 (Homo sapiens) (UniProt P47895); assay: qHTS for Inhibitors of the Aldehyde Dehydrogenase Family (ALDH1A3) Primary screen (AID 2061315);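 note: plate controls were DMSO vehicle for no effect and reference inhibitor for full effect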
[7] = biological target: Aldehyde dehydrogenase 1A1 (Homo sapiens) (UniProt P00352); assay: qHTS for Inhibitors of the Aldehyde Dehydrogenase Family (ALDH1A1) Confirmatory screens (AID 2061316); note: nearly all actives have a fitted effect of over 65% in size; note: potency is the fitted concentration of half-maximal effect; for activity change, negative = inhibition: % is set by controls: 0 for no effect and ±100 for the full control effect

COc1ccc(C2=Nn3c(nnc3-c3cc(OC)cc(OC)c3)SC2)cc1
inactive: Potency [1] | Potency [2] | Potency [3] | Potency [4] | Potency [5] | Potency [6] | Potency [7]

N#Cc1ccc(-c2ccc(CNc3ccc(N4CCCCC4)cc3)o2)cc1
inactive: Potency [3]
active: Potency [1] 0.0712 µM | Potency [2] 0.712 µM | Potency [4] 11.3 µM | Potency [5] 2.25 µM | Potency [7] 8.96 µM

Cc1ccc(Nc2nc(C#N)nc(NC3CCCC3)n2)cc1
inactive: Potency [1] | Potency [2] | Potency [3] | Potency [4] | Potency [6]

Oc1ccc(CC2NCCc3cc(O)c(O)cc32)cc1 (configuration not stated)
inactive: Potency [1] | Potency [2] | Potency [3] | Potency [4] | Potency [5] | Potency [7]

O=C1[C@@H]2[C@H]3CC[C@H](C3)[C@@H]2C(=O)N1CCCCN1CCN(c2ncccn2)CC1
inactive: Potency [1] | Potency [2] | Potency [3] | activity change, negative = inhibition [4] -14.2% [at 0.022 µM] | Potency [5] | Potency [6]
active: Potency [7] 2.52 µM

CCOC(=O)c1ccc(O)c2ncc(-c3ccc(C(=N)N)cc3)cc12
inactive: Potency [1] | Potency [2] | Potency [3] | Potency [5] | Potency [7]
active: Potency [4] 10.1 µM

Cc1cc2c(s1)c1cnn(Cc3c(Cl)ccc(C)c3F)c(=O)c1n2C
inactive: Potency [1] | Potency [2] | Potency [3] | Potency [4] | Potency [5] | Potency [6] | Potency [7]

S=C(NCCCc1cnc[nH]1)NCCCN(Cc1ccc(Cl)c(Cl)c1)c1ccccn1
inactive: Potency [1] | Potency [2] | Potency [3] | Potency [4] | Potency [5] | Potency [6] | Potency [7]

Oc1ccc(Oc2ccccc2F)c2cccnc12
inactive: Potency [3]
active: Potency [1] 4.49 µM | Potency [2] 17 µM | Potency [4] 2.01 µM | Potency [5] 2.01 µM | Potency [7] 5.04 µM
